In PubChem BioAssay (NCI):
Where “and” joins values, the source holds several entries; their conditions need not be identical. Identical values can stand only once. The panel holds about 83,000 compounds, 20% with a hit somewhere; the sample as a whole holds those more often.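 Values shown are percent growth following 48 h exposure of cells in 96-well plates to a single concentration of compound; below 10 was considered active.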 Calls of active or inactive are those of the source.

Assays:
Experiment in all cases: NCI-60 one-dose screen, 48 h (100 = growth as untreated, 0 = no growth, -100 = all killed)
[1] = system: SK-MEL-2 melanoma; conditions: 10 µM unless noted
[2] = system: SN12C renal
[3] = system: UO-31 renal
[4] = system: TK-10 renal
[5] = system: ACHN renal
[6] = system: CAKI-1 renal; conditions: 10 µM unless noted
[7] = system: A498 renal
[8] = system: CCRF-CEM leukemia
[9] = system: MOLT-4 leukemia
[10] = system: SR leukemia
[11] = system: RPMI-8226 leukemia; conditions: 10 µM unless noted
[12] = system: OVCAR-8 ovarian
[13] = system: OVCAR-5 ovarian
[14] = system: OVCAR-4 ovarian
[15] = system: SK-OV-3 ovarian; conditions: 10 µM unless noted
[16] = system: IGROV1 ovarian
[17] = system: OVCAR-3 ovarian
[18] = system: HS 578T breast
[19] = system: NCI/ADR-RES ovarian
[20] = system: EKVX NSCLC

Measured: growth

N=C(N=C(N)N)N1CCOCC1
inactive: [1] 111% and 99.2% | [2]; 10 µM unless noted 99.4% and 96.7% | [3]; 10 µM unless noted 83.8% and 85% | [4]; 10 µM unless noted 103% and 97.9% | [5]; 10 µM unless noted 103% | [6] 94.8% and 103% | [7]; 10 µM unless noted 91.7% and 102% | [8]; 10 µM unless noted 107% and 93.8% | [9]; 10 µM unless noted 105% and 102% | [10]; 10 µM unless noted 103% | [11] 113% and 107% | [12]; 10 µM unless noted 105% and 106% | [13]; 10 µM unless noted 99.3% | [14]; 10 µM unless noted 95.4% and 108% | [15] 101% and 104% | [16]; 10 µM unless noted 100% and 109% | [17]; 10 µM unless noted 114% and 107% | [18]; 10 µM unless noted 105% and 100% | [19]; 10 µM unless noted 105% and 98.8%

S=c1nc[nH]c2nc[nH]c12
15.9% (inactive) and -6.1% (active): [4]; 750 µM
inactive: [20]; 10 µM 89.9% | [20]; 50 µM 73.9% | [2]; 10 µM 69.5% | [2]; 50 µM 31.5% | [3]; 10 µM 34% | [3]; 50 µM 36.2% | [4]; 10 µM 33.1% | [5]; 10 µM 50% | [5]; 50 µM 20.5% | [7]; 10 µM 71.1% | [7]; 50 µM 47.5% | [8]; 10 µM 13% | [8]; 50 µM 16.8% | [9]; 10 µM 10.6% | [9]; 50 µM 13.3% | [10]; 10 µM 18.1% | [10]; 50 µM 26.6% | [11] 24.9% | [12]; 10 µM 26.6% | [12]; 50 µM 24% | [13]; 10 µM 44.7% | [13]; 50 µM 31.3% | [14]; 10 µM 50.2% | [14]; 50 µM 30.9% | [15] 36.2% | [16]; 10 µM 70.5% | [16]; 50 µM 32.3% | [17]; 10 µM 29.6% | [17]; 50 µM 23.3% | [18]; 10 µM 54.6% | [18]; 50 µM 43.7% | [19]; 10 µM 22.8% | [19]; 50 µM 24.9%

O=C1C=CC(n2cc(F)c(=O)[nH]c2=O)O1 (centres undefined)
inactive: [1] 109% | [2]; 10 µM unless noted 64.4% | [3]; 10 µM unless noted 63.4% | [4]; 10 µM unless noted 75.7% | [5]; 10 µM unless noted 56.5% | [6] 46.5% | [7]; 10 µM unless noted 79.5% | [8]; 10 µM unless noted 50.4% | [9]; 10 µM unless noted 54.4% | [10]; 10 µM unless noted 13.1% | [11] 62% | [12]; 10 µM unless noted 62.3% | [13]; 10 µM unless noted 128% | [14]; 10 µM unless noted 74.9% | [15] 68.2% | [17]; 10 µM unless noted 57.5% | [18]; 10 µM unless noted 90.9% | [19]; 10 µM unless noted 85.1%

CC(=O)Nc1ccc(OC(C)=O)cc1
-16.6% (active) and 111% (inactive): [1]
inactive: [2]; 10 µM unless noted 20.2% and 102% | [3]; 10 µM unless noted 21.8% and 98.6% | [4]; 10 µM unless noted 42% and 99.1% | [5]; 10 µM unless noted 26.8% and 110% | [6] 17.8% and 98.8% | [9]; 10 µM unless noted 15.2% and 117% | [10]; 10 µM unless noted 115% | [13]; 10 µM unless noted 35.7% and 97.5% | [14]; 10 µM unless noted 98.7% | [16]; 10 µM unless noted 23.7% and 113% | [18]; 10 µM unless noted 29.7% and 118%
8% (active) and 101% (inactive): [12]; 10 µM unless noted
-4.1% (active) and 121% (inactive): [15]
-11.9% (active) and 106% (inactive): [19]; 10 µM unless noted
-25.4% (active) and 104% (inactive): [11]
2.02% (active) and 113% (inactive): [17]; 10 µM unless noted
-40.5% (active) and 65.6% (inactive): [7]; 10 µM unless noted
6.69% (active) and 106% (inactive): [8]; 10 µM unless noted

O=C(N=C1C(=O)C2(CCCCC2)C2(N=C(c3ccccc3)OC2=O)C12CCCCC2)c1ccccc1 (centres undefined)
inactive: [1] 76% | [2]; 10 µM unless noted 77.8% | [4]; 10 µM unless noted 86.2% | [5]; 10 µM unless noted 80.5% | [9]; 10 µM unless noted 50.5% | [10]; 10 µM unless noted 71.8% | [11] 53.2% | [12]; 10 µM unless noted 75.4% | [13]; 10 µM unless noted 85.8% | [14]; 10 µM unless noted 73.8% | [15] 99.3% | [16]; 10 µM unless noted 75% | [17]; 10 µM unless noted 63.6% | [18]; 10 µM unless noted 95.9% | [19]; 10 µM unless noted 76.8%

CC1=CC(=O)c2cccc(NC3=NCCO3)c21
inactive: [1] 93.8% | [2]; 10 µM unless noted 95.1% | [3]; 10 µM unless noted 86.5% | [4]; 10 µM unless noted 98.3% | [5]; 10 µM unless noted 98.7% | [6] 94.2% | [7]; 10 µM unless noted 110% | [8]; 10 µM unless noted 108% | [9]; 10 µM unless noted 111% | [10]; 10 µM unless noted 91.6% | [11] 91.6% | [12]; 10 µM unless noted 102% | [13]; 10 µM unless noted 95.2% | [14]; 10 µM unless noted 95.1% | [15] 103% | [16]; 10 µM unless noted 104% | [17]; 10 µM unless noted 106% | [18]; 10 µM unless noted 103% | [19]; 10 µM unless noted 97.5%
